PAFAH1B2 inh: blocks human PAF acetylhydrolase 1b catalytic subunit 2; P68402; recombinant PAFAH1B2, FP-rhodamine activity probe, fluorescence polarization; inhibition, % at 3.39 µM; 340,000 tested, 1.2% active; AID 492953;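 active = inhibition above the mean of all tested compounds plus 3 SD, cut at about 24% in these data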
Target sequence (P68402 whole entry, looked up): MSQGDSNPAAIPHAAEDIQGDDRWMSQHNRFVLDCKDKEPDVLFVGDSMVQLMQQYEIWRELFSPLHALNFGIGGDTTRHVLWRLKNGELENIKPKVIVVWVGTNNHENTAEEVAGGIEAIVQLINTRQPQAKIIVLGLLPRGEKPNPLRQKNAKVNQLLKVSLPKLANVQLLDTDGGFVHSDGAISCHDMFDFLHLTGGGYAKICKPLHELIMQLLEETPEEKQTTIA
pPAFAH inh: inhibitors of human plasma PAF acetylhydrolase (pPAFAH); Q13093; recombinant pPAFAH, FP-rhodamine probe fluorescence polarization; inhibition, % at 3.39 µM; 330,000 tested, 1.5% active; AID 463082;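 active = inhibition above the mean inhibition across the screen plus 3 SD, cut at about 25% in these data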;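 also: inhibitors block binding of the rhodamine activity-based probe so polarization drops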
PAFAH1B3 inh: blocks human PAF acetylhydrolase 1B catalytic subunit 3. recombinant PAFAH1B3, FP-rhodamine probe, fluorescence polarization. inhibition, % at 3.39 µM. Q15102. 340,000 tested, 0.28% active;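 active = inhibition above the screen-wide average of all tested compounds plus 3 SD, cut at about 25% in these data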
Target sequence (Q15102 whole entry, looked up): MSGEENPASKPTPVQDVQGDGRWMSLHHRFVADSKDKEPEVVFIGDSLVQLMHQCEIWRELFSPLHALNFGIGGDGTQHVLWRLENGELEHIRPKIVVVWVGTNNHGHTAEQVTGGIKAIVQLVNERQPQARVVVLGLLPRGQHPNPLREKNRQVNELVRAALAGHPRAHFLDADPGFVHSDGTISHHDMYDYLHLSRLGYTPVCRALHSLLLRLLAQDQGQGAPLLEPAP
TCR CD3 inh: human TCR-CD3 binding inhibition; TAMRA-labeled TCR probe fluorescence, biochemical; inhibition, % at 9.4 µM; 360,000 tested, 0.37% active; AID 651800;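 also: recombinant mutant TCR 2C K166C tagged with TAMRA read by polarization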
PAFAH2 inh: inhibitors of human PAFAH2 | Q99487 | inhibition, % at 3.39 µM | recombinant PAFAH2, FP-rhodamine activity probe, fluorescence polarization | 340,000 tested, 0.99% active | AID 492956;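 active = inhibition above the mean over all tested compounds plus 3 SD, cut at about 30% in these data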;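 also: inhibitors block probe labeling of enzyme so polarization drops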
BSA TAMRA ctr: interferes with TAMRA-BSA probe, flagging TCR-CD3 hits | shares compounds with TCR CD3 inh | TAMRA-labeled BSA probe fluorescence counterscreen | inhibition, % at 9.4 µM | 1,200 tested, 10% active | AID 652035; in the data active = inhibition above about 23%
TCR-CD3 inh conf: confirmation of human TCR-CD3 interaction inhibitors; shares compounds with TCR CD3 inh; TAMRA-labeled TCR probe fluorescence binding assay; inhibition, % at 9.4 µM; 1,200 tested, 48% active; AID 652036
Numbers stand for hits; - = inactive; . = no result shown. In the library only some 2.7% were active in any assay of this set; here they are far more common. Rule as the data show it, unless noted: active = inhibition above about 19%; inactive = the rest.

SMILES	PAFAH1B2 inh	pPAFAH inh	PAFAH1B3 inh	TCR CD3 inh	PAFAH2 inh	BSA TAMRA ctr	TCR-CD3 inh conf
Cc1ccc2c(CC(=O)NNC(=O)c3ccccc3O)coc2c1	-	-	-	20.5	-	-	20.9
CC(C)NC(=O)Cn1cnc2c(cnn2-c2ccc(F)cc2)c1=O	-	-	-	-	-	.	.
O=C(CCNC(=O)c1ccccc1Cl)NNC(=O)c1ccccc1O	-	-	-	23.5	-	-	-
O=C(NCc1ccccc1)c1cc2ccc(O)cc2oc1=O	-	-	-	-	-	.	.
COCCNC(=O)c1ccc(N2CC3CC(C2)c2cccc(=O)n2C3)c(NC(=O)c2c(F)cccc2F)c1 (stereo unspecified)	-	-	-	-	-	.	.
COc1ccc(/C=C(\C#N)C(=O)NC2CCS(=O)(=O)C2)cc1OC (stereo unspecified)	-	-	-	-	-	.	.
Cc1cccc(OCC(=O)NCC(=O)N/N=C/c2cc(Br)cc(Br)c2O)c1	34	-	-	51	-	-	41
CCOC(=O)C1CCCN(C(=O)C2COc3ccccc3O2)C1 (stereo unspecified)	-	.	-	28	-	-	-
Cc1ccc(N2CCN(c3ncccc3[N+](=O)[O-])CC2)c(C)c1	-	-	-	-	-	.	.
COc1ccc(OCc2cc(C(=O)NCC3CCCCO3)no2)c(Cl)c1 (stereo unspecified)	-	-	-	-	-	.	.
CCOC(=O)C(C)(C)CC#CCN(CC#Cc1ccccc1)S(=O)(=O)c1ccc(C)cc1	.	.	.	-	.	.	.
COc1ccccc1OCc1ccc(C(=O)Nc2cc(OC)c(OC)c(OC)c2)o1	-	.	-	-	-	.	.
CC(=O)N(O)c1ccc(C=Cc2ccccc2)cc1	.	.	.	-	.	.	.
Cc1nn(CC(=O)NC2CCS(=O)(=O)C2)c(C)c1[N+](=O)[O-] (stereo unspecified)	-	-	-	26.8	-	-	-
c1coc(-c2nnc(-c3ccco3)nn2)c1	-	32.5	-	28.1	31.7	-	-
COc1ccc(NC(=O)CN(C)C(=O)/C=C/c2cn(-c3ccccc3)nc2-c2ccc(C)cc2)cc1	-	-	-	32	-	-	-
CN(CCC#N)C(=O)COC(=O)c1c2c(nc3ccccc13)/C(=C/c1ccco1)CC2	-	27	-	52	-	-	32
COc1ccc(C(=O)O)cc1S(=O)(=O)Nc1ccc(C)cc1	-	-	-	-	-	.	.
O=C(Nc1cccc([N+](=O)[O-])c1)Nc1cnccn1	-	-	-	-	-	.	.
Nc1[nH]c(C(=O)c2ccccc2)c(-c2ccc3c(c2)OCO3)c1C(=O)NCCc1c[nH]c2ccccc12	.	.	.	-	.	.	.
NC(=S)N1N=C(c2ccccc2)CC1=O	-	.	-	-	-	.	.
CCOC(=O)C1CCN(S(=O)(=O)c2ccc3[nH]c(=O)ccc3c2)CC1	-	-	-	-	-	.	.
COc1ccc(-c2cnnn2-c2ccc(NC(=O)c3ccc(S(=O)(=O)N4CCCCC4)cc3)cc2)cc1OC	-	-	-	19	-	-	23
COc1ccc(S(=O)(=O)N(C)C[C@H]2Oc3ccc(NC(=O)Nc4ccc(C(F)(F)F)cc4)cc3C(=O)N([C@H](C)CO)C[C@@H]2C)cc1	-	-	-	34	-	24	47
O=C(COC(=O)c1cc(=O)[nH]c2ccccc12)NC1CCCCCCC1	-	-	-	-	-	.	.
SMILES	PAFAH1B2 inh	pPAFAH inh	PAFAH1B3 inh	TCR CD3 inh	PAFAH2 inh	BSA TAMRA ctr	TCR-CD3 inh conf
CCn1c(CSc2n[nH]c(N)n2)nc2cc(C(=O)O)ccc21	38	25	36	94	52	137	97
COC(=O)[C@]12C[C@H](CC(=O)N3CCN(C(=O)C4CC4)CC3)C(=O)N(Cc3ccccc3)C1=C[C@H](C(C)C)O[C@@H]2C1CC1	.	.	.	-	.	.	.
COc1cccc(NC(=O)CN(C)C(=O)/C=C/c2cn(-c3ccccc3)nc2-c2ccc(C)cc2)c1	-	-	-	36	-	32	63
COc1ccc(NC(=O)N(C)C[C@@H]2OCc3cn(nn3)CCCC(=O)N([C@H](C)CO)C[C@H]2C)cc1	.	.	.	32	.	-	-
CC(C)Cc1nc2sc3c(=O)[nH]cnc3c2c2c1CCCC2	-	-	-	20	-	-	-
CN(Cc1nccs1)C(=O)C1CCC(=O)N(Cc2ccccc2F)C1 (stereo unspecified)	-	-	-	-	-	.	.
O=C(NCc1ccccc1)C(=O)Nc1nc(C23CC4CC(CC(C4)C2)C3)cs1	-	-	-	-	-	.	.
CCOC(=O)c1ccc(CC(=O)c2ccc(O)c(O)c2O)o1	-	.	-	21.1	-	-	21.1
O=C(CSc1nc2ccccc2c(=O)n1-c1ccccc1F)Nc1ccc2c(c1)CCC2	-	-	-	-	-	.	.
COc1cccc(-c2ccc3c(c2)C2CC3CCN2C(C)=O)c1 (stereo unspecified)	-	.	-	-	-	.	.
NS(=O)(=O)c1ccc(NC(=O)c2cccc(N3C(=O)c4ccccc4C3=O)c2)cc1	-	-	-	25	-	-	30
COC(=O)c1cc2c(c3c4cc(OC)ccc4n(S(=O)(=O)c4ccc(OC)cc4)c13)C(=O)N(C1CCCCC1)C2	.	.	.	-	.	.	.
COC(=O)c1ccc(COC(=O)CNS(=O)(=O)c2ccccc2)cc1	-	-	-	-	-	.	.
O=C(Cc1cccc(C(F)(F)F)c1)NCc1ccc(Cl)cc1	-	-	-	-	-	.	.
Cc1ccc(NC(=O)CN(C)Cc2cccs2)cc1Cl	-	-	-	-	-	.	.
CCOC(=O)C(CNc1ccc(O)cc1)NC(=O)c1ccccc1 (stereo unspecified)	.	.	.	64.8	.	-	-
COCCn1c(=NC(=O)c2cc(-c3cccs3)nc3ccccc23)sc2cc(S(N)(=O)=O)ccc21	-	-	-	28.6	-	-	21.2
COc1ccc2ccccc2c1C(O)c1nccn1C (stereo unspecified)	32.1	-	39.0	78.8	44.5	-	-
Cc1cc(O)c(C=Nc2ccc(N3CCOCC3)cc2)c(C)c1Cl	-	-	-	-	-	.	.
NS(=O)(=O)c1cc(C(=O)NC2CCSc3ccccc32)ccc1Cl (stereo unspecified)	-	-	-	40.1	-	-	36.2
CCOc1ccc(OCc2cccc(C(=O)O)c2)cc1	-	-	-	-	-	.	.
COc1ccc(S(=O)(=O)N2CCCc3nc(-c4ccc(Br)cc4)ccc32)cc1	.	.	.	-	.	.	.
OC[C@@H](O)C(O)[C@@H](O)CO (stereo partly specified)	.	.	.	46.7	.	-	-
Cc1ccc(C(=O)CCC(=O)NNC(=O)c2ccccc2O)cc1	-	-	-	21.3	-	-	22.9
Oc1ccc(-c2csc(-c3cccnc3)n2)cc1O	-	-	-	21.6	-	-	-
SMILES	PAFAH1B2 inh	pPAFAH inh	PAFAH1B3 inh	TCR CD3 inh	PAFAH2 inh	BSA TAMRA ctr	TCR-CD3 inh conf
O=C(/C=C/c1cccs1)c1ccc(NC(=O)c2cccc(Br)c2)cc1	-	-	-	42.4	-	-	-
COCCNC(=O)CSCc1nc(-c2ccc(SC)cc2)oc1C	-	-	-	33	-	-	-
O=C(NCCCN1CCOCC1)c1ccc2c(=O)n(-c3ccc(F)c(Cl)c3)c(=S)[nH]c2c1	-	-	-	-	-	.	.
O=C1C=CC(=O)c2c(O)c(CO)c(CO)c(O)c21	25	.	50	78	68	-	59
Cn1cc(CCOCc2ccc(Br)cc2)c2ccccc21	.	.	.	-	.	.	.
O=C1c2ccccc2-c2onc3ccc(N4CCCC4)c1c23	77	.	74	111	88	186	145
